Source: PubChem BioAssay (NCATS)
The source made the active and inactive calls. Calls follow the shape of the full dose curve.

Experiment: qHTS Assay for Identification of Small Molecule Antagonists for NFkB Signaling Pathway. (AID 624479);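 also: pathway stimulated with TNF alpha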
Conditions: NFkB pathway reporter cell assay, antagonist mode; series mostly up to 38.3 µM
Potency is read from the fitted curve at half-maximal effect.

Question: Which Potency does the source give for `CNC(=O)c1cc(Oc2ccc(NC(=O)Nc3ccc(Cl)c(C(F)(F)F)c3)c(F)c2)ccn1` here?
Answer: The Potency was 5.95 µM (active).

Question: With `Cc1ccc(NC(=O)c2ccc(CN3CCN(C)CC3)cc2)cc1Nc1nc(-c2cccnc2)cs1` as the compound, how does the Potency read?
Answer: The Potency was 16.8 µM (active).

Question: With `COc1cc2nccc(Oc3ccc(NC(=O)Nc4cc(C)on4)c(Cl)c3)c2cc1OC` as the compound, how does the Potency read?
Answer: The Potency was 16.8 µM (active).

Question: For `CCCCn1c(=O)n(Cc2ccccc2F)c(=O)c2[nH]c(Cc3ccc(NC(C)=O)cc3)nc21`, which Potency is on record?
Answer: Its Potency is 6.68 µM (active).

Question: For `NC(=O)c1ccc(N(C(N)=O)c2c(F)cccc2F)nc1-c1ccc(F)cc1F`, which Potency is on record?
Answer: The Potency was “inactive”.

Question: With `CCC=CC[C@H]1C(=O)CC[C@@H]1CC(=O)OC` as the compound, how does the Potency read?
Answer: The Potency was “inactive”.

Question: With `CC(C)C[C@@H](C(=O)N[C@H](C(=O)OC1CCCC1)c1ccccc1)[C@H](O)C(=O)NO` as the compound, how does the Potency read?
Answer: The Potency was “inactive”.

Question: With `CCc1cc(-c2n[nH]c(C)c2-c2ccc3c(c2)OCCO3)c(O)cc1O` as the compound, how does the Potency read?
Answer: Its Potency is 3.75 µM (active).

Question: With `CCCCc1ccc(NS(=O)(=O)c2ccc(C)c(C(=O)N3CCN(c4cccc(C)c4C)CC3)c2)cc1` as the compound, how does the Potency read?
Answer: The Potency was 16.8 µM (active).

Question: Which Potency does the source give for `CCCCCCCCCCCCCC(=O)N[C@H](CO)[C@H](O)c1ccc([N+](=O)[O-])cc1` here?
Answer: The Potency was 29.8 µM (active).

Question: Which Potency does the source give for `CC(O)=C(C#N)C(=O)Nc1ccc(C(F)(F)F)cc1` here?
Answer: Its Potency is 1.88 µM (active).

Question: With `CCC(=O)N1CCN(c2ccc(-n3c(=O)ccc4cnc5ccc(-c6cnc7ccccc7c6)cc5c43)cc2C(F)(F)F)CC1` as the compound, how does the Potency read?
Answer: Its Potency is 5.3 µM (active).

Question: For `CC(C)n1c(C=C[C@H](O)C[C@H](O)CC(=O)O)c(-c2ccc(F)cc2)c2ccccc21`, which Potency is on record?
Answer: Its Potency is “inactive”.

Question: For `CN(C)CCCNC(=O)c1ccc(-c2cc(O)c3ncccc3c2)cc1`, which Potency is on record?
Answer: The Potency was “inactive”.

Question: With `Cn1cc(-c2ccc3nnc(Sc4ccc5ncccc5c4)n3n2)cn1` as the compound, how does the Potency read?
Answer: The Potency was “inactive”.

Question: Which Potency does the source give for `CCN(CC)CCCCNc1nc2cc(Cl)c(Cl)cc2nc1-c1ccc(-c2cccs2)s1` here?
Answer: Its Potency is 11.9 µM (active).

Question: For `O=C(Nc1cccc(Cl)c1)Nc1ncc(CCNc2ncnc3ccsc23)s1`, which Potency is on record?
Answer: The Potency was 23.7 µM (active).

Question: With `O=C(O)c1ccc(O)c2ncc(N3CCOCC3)cc12` as the compound, how does the Potency read?
Answer: Its Potency is “inactive”.

Question: For `Cc1nn(Cc2ccccc2Cl)c(C)c1CN(C)CC(O)COc1ccc(Cl)cc1` (stereo unspecified), which Potency is on record?
Answer: Its Potency is “inactive”.

Question: Which Potency does the source give for `OCCn1cc(-c2ccc3c(c2)CCC3=NO)c(-c2ccncc2)n1` here?
Answer: The Potency was “inactive”.

Question: For `CN1C(=O)C(Cc2c[nH]c3ccccc23)NC1=S` (stereo unspecified), which Potency is on record?
Answer: The Potency was “inactive”.

Question: With `CC(C)Oc1cc(Nc2nc(N[C@@H](C)c3ccc(F)cn3)ncc2Cl)[nH]n1` as the compound, how does the Potency read?
Answer: Its Potency is 14.9 µM (active).

Question: With `Nc1ccc(-c2ccc3ncc4ccc(=O)n(-c5cccc(C(F)(F)F)c5)c4c3c2)cn1` as the compound, how does the Potency read?
Answer: Its Potency is 4.73 µM (active).

Question: Which Potency does the source give for `O=C1CN2Cc3c(ccc(Cl)c3Cl)N=C2N1` here?
Answer: Its Potency is “inactive”.

Question: With `CNC(=O)c1cc(COc2nnc(Nc3ccc(Cl)cc3)c3ccoc23)ccn1` as the compound, how does the Potency read?
Answer: Its Potency is 26.6 µM (active).

Question: Which Potency does the source give for `COC(=O)Nc1ccc(-c2nc(N3CCOCC3)c3cnn(C4CCN(C(=O)OC)CC4)c3n2)cc1` here?
Answer: The Potency was “inactive”.
